What was measured:
Experiment in all cases: log2 ratio of Biotin-Ahx-Ub-VS probe labelling (fragment/DMSO); higher = less target engagement (more negative = stronger competition), active = hit call of the paper (q ≤ 0.05, log2 ratio ≤ -1)
Conditions in all cases: compound concentration: 200 uM; treatment time: 3 h
USP19 = target: T1, USP19 (UniProt O94966)
T1 sequence (whole entry): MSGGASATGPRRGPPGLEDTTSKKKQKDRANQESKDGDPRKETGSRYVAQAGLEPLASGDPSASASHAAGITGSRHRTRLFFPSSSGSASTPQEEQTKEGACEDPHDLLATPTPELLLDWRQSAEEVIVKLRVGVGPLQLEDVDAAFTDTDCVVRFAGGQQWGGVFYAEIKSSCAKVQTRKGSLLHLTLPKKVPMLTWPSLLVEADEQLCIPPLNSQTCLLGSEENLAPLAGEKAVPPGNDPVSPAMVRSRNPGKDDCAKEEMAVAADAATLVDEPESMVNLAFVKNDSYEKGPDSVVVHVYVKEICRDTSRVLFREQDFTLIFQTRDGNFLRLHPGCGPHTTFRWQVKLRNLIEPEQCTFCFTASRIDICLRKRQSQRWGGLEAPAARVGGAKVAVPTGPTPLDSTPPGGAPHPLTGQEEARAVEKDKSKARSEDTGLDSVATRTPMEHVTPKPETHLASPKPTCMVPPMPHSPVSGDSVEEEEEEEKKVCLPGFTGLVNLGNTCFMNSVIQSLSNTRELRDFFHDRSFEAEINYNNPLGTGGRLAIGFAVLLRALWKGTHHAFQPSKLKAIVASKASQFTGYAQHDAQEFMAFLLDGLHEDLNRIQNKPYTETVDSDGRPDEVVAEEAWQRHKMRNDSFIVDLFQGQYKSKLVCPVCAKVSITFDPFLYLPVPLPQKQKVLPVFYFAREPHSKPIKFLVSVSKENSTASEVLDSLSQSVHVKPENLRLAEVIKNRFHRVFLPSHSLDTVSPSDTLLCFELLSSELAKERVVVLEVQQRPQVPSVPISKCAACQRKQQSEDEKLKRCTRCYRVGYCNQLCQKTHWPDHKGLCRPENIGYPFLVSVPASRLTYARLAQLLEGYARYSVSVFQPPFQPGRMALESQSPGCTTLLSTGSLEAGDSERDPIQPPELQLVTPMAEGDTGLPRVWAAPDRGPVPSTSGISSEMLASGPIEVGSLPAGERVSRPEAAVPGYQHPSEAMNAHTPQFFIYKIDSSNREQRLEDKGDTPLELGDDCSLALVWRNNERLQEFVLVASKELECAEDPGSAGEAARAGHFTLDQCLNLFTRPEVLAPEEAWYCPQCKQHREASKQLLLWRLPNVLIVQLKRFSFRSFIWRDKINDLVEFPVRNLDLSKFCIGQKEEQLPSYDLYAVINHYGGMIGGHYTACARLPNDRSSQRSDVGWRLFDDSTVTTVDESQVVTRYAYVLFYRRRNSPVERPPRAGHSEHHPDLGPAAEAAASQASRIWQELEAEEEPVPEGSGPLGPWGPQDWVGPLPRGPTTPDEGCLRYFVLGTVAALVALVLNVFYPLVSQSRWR
In short: (§1)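 Average log2 ratios of fragment over vehicle were obtained by unpaired t-test from global-median-normalised Spectronaut label-free quantities. Proteins with ≥2 unique peptides were included. HEK293T lysate (495 µg per sample) was treated in triplicate with fragment at 200 µM or vehicle for 3 h, then with Biotin-Ahx-Ub-VS at 0.5 µM final for 1 h, and labelled DUBs were NeutrAvidin-enriched and run by diaPASEF LC-MS/MS.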

USP22 = target: T2, USP22 (UniProt Q9UPT9)
T2 sequence (whole entry): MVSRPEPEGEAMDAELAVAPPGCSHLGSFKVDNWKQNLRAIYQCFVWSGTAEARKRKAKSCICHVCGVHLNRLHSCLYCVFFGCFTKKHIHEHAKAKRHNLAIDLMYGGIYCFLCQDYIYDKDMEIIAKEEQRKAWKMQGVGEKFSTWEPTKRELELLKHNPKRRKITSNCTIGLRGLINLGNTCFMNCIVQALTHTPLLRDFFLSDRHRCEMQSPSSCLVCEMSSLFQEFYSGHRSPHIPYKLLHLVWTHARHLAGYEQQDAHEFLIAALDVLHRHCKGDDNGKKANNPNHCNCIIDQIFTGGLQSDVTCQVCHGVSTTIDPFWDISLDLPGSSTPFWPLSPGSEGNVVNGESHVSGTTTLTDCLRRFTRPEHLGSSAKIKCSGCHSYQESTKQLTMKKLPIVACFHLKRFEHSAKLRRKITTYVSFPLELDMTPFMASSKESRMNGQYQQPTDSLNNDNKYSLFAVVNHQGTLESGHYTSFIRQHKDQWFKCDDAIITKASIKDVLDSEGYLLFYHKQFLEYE
In short: as §1

USP24 = USP24 (UniProt Q9UPU5)
Sequence of USP24 (Q9UPU5 whole entry): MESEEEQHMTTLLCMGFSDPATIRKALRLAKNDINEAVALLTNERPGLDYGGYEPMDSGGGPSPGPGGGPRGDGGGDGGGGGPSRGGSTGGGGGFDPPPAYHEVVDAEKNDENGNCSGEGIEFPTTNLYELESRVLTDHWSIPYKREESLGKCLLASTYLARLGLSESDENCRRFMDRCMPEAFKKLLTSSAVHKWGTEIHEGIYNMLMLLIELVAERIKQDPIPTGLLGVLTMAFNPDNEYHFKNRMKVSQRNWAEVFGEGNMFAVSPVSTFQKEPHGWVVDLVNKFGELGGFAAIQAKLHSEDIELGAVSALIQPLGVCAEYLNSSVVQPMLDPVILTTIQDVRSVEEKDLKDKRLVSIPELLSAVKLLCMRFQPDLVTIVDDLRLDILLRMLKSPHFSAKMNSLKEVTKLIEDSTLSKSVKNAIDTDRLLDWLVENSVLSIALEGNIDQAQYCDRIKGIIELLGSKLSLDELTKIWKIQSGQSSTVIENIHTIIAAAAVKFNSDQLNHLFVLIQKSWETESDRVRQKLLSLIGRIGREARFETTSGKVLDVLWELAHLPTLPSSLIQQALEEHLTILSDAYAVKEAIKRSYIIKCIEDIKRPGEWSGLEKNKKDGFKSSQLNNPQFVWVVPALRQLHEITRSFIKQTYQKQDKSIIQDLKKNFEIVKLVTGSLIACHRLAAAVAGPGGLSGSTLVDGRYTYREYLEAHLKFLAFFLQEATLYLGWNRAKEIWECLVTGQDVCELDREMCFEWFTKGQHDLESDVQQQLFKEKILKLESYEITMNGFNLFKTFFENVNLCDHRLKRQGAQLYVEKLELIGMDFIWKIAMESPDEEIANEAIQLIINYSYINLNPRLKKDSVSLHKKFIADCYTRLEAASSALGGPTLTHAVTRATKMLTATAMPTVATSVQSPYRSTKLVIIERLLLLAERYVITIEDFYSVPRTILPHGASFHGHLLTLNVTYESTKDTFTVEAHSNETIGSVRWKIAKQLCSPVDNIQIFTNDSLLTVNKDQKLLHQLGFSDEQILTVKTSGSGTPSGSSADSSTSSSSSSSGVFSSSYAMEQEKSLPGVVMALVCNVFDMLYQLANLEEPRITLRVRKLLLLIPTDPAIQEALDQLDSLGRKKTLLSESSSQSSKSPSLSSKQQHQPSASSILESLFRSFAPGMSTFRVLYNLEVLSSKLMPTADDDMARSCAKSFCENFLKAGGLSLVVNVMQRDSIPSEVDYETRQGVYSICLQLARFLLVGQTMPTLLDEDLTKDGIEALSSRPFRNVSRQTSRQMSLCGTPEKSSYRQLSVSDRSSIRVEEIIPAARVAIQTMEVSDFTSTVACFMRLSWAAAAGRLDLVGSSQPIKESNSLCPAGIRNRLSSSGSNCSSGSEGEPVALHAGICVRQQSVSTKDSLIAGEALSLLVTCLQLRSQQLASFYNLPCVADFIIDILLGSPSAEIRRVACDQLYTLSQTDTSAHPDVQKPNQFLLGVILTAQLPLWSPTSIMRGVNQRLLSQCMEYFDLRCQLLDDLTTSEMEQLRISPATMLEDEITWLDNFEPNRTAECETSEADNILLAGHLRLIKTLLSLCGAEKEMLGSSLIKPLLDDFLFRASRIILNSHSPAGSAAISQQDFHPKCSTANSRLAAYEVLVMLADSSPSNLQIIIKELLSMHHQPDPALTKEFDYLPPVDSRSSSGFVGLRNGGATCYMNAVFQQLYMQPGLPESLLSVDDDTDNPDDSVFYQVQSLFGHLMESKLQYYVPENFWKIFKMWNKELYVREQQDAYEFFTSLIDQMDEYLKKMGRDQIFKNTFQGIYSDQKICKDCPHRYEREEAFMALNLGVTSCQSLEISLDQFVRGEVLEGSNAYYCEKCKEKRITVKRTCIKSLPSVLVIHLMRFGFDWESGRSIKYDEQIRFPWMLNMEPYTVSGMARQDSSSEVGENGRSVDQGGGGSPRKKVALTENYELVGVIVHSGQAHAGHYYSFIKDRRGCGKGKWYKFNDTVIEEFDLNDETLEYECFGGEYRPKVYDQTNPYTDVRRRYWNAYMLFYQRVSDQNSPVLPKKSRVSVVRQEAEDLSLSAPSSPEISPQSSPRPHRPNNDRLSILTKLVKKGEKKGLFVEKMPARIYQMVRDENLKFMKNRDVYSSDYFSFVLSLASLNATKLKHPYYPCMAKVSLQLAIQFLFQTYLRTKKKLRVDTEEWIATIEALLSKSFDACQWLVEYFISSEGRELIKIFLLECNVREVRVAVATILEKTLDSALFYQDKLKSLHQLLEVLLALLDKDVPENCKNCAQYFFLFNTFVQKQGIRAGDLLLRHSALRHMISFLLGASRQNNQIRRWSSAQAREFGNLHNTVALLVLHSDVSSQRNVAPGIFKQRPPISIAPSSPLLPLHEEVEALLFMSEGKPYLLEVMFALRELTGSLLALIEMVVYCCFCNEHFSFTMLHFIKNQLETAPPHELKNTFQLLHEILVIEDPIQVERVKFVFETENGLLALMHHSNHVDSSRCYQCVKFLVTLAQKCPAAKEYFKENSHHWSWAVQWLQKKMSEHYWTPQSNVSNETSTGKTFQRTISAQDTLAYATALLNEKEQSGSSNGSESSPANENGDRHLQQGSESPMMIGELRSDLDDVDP
In short: as §1

USP25 = target: T3, USP25 (UniProt Q9UHP3)
T3 sequence (whole entry): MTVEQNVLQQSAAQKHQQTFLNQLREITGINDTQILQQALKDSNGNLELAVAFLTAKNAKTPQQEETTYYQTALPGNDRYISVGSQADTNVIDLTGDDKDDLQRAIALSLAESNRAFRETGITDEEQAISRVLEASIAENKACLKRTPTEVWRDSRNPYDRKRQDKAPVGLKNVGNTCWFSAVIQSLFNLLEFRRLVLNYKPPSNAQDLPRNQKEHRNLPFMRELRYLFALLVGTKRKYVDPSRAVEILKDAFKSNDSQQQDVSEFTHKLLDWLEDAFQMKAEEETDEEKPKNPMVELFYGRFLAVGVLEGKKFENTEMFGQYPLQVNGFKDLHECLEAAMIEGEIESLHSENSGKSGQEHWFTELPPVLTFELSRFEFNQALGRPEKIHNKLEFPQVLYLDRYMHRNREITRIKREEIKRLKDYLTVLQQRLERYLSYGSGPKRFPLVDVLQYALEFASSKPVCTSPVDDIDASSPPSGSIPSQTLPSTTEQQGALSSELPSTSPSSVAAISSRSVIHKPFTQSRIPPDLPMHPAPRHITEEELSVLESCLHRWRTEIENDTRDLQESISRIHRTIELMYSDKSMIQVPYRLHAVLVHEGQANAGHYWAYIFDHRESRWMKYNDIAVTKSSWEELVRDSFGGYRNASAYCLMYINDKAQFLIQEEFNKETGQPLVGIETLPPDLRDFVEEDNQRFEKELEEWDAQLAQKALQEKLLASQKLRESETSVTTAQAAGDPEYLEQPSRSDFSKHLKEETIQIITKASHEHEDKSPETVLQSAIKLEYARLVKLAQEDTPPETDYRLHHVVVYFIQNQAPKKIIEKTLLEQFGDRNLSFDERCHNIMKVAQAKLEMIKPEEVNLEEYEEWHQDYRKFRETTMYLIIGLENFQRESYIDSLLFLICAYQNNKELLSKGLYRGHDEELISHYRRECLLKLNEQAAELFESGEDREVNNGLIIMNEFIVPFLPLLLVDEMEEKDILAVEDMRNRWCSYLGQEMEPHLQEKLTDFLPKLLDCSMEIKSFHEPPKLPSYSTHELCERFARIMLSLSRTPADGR
In short: as §1

USP28 = target: T4, USP28 (UniProt Q96RU2)
T4 sequence (whole entry): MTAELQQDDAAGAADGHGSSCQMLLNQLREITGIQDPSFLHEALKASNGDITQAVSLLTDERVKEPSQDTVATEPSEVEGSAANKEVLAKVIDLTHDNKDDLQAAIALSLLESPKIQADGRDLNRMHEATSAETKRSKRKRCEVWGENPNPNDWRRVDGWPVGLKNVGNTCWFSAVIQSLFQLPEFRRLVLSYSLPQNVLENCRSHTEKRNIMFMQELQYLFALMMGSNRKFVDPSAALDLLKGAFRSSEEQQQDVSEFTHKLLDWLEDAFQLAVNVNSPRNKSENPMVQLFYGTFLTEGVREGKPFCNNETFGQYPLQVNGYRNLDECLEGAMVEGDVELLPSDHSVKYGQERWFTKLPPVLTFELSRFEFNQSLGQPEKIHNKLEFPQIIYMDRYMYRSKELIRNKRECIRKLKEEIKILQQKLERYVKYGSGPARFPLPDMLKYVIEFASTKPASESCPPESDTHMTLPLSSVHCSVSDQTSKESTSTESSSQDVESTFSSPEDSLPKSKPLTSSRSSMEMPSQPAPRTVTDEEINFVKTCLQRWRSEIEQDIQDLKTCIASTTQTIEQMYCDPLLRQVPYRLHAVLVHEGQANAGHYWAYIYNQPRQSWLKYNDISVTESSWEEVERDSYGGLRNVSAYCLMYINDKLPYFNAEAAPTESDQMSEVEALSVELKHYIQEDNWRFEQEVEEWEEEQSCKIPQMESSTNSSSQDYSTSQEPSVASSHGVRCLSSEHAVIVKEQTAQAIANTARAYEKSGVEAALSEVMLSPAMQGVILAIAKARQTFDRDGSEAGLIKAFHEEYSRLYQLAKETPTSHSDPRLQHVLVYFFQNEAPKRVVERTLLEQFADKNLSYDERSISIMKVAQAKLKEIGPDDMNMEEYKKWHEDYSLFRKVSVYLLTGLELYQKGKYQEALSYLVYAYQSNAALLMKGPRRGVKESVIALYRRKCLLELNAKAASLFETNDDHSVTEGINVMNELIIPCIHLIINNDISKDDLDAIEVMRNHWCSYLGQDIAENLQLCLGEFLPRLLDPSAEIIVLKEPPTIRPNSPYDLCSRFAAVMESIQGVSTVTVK
In short: as §1

Measured: log2 ratio of Biotin-Ahx-Ub-VS probe labelling

CC(NC(=O)CCl)c1ccc2[nH]ncc2c1 (stereo not given)
inactive: USP19 -0.529 | USP22 0.0735 | USP24 -0.886 | USP25 -0.509 | USP28 -0.901
